Experimental findings from PubChem BioAssay (EPA / NIEHS) are described below.

Results filed as inconclusive are left out. Activity calls are given as the source filed them. How the source made its calls: active means hit-call score of the fitted dose curve at least 0.9, where 1 is the maximum; inconclusive means response in the unintended direction; inactive means score below 0.9.

Experiment [1] deals with human Esterase Plasma (ES), BCHE (gene 590) (UniProt P06276). As to the kind of experiment: NVS_ENZ_hES: NovaScreen (NVS) Enzymatic Assay for human Esterase Plasma (ES) (AID 2283157). In outline: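 Primary single-concentration screen at 25 uM in duplicate, then concentration-response to a 50 uM top dose. Human plasma esterase activity detected colorimetrically after 0.25 h incubation, with DMSO as baseline.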

Experiment [2] concerns the target human LYN Proto-Oncogene, Src family Tyrosine Kinase (LynA), LYN (gene 4067) (UniProt P07948). As to the kind of experiment: NVS_ENZ_hLynA: NovaScreen (NVS) Enzymatic Assay for human LYN Proto-Oncogene, Src family Tyrosine Kinase (LynA) (AID 2283173). The method, boiled down:
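Recombinant kinase with fluorescent substrate; product separated from substrate by electrophoretic mobility shift and read 1 h after dosing. Duplicate screen at 25 uM, then concentration-response up to 50 uM; activity scored as signal loss against DMSO.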

The target of experiment [3] is cAMP-dependent protein kinase catalytic subunit alpha (Homo sapiens) (UniProt P17612). Kind of experiment: NVS_ENZ_hPKA: NovaScreen (NVS) Enzymatic Assay for human Protein Kinase A (PKA) (AID 2283192). The method, boiled down:
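Cell-free kinase activity read by fluorescence after mobility-shift separation of substrate and product, 1 h post-dosing. Single-concentration duplicate screen (25 uM) preceded singleton concentration series (top 50 uM); loss of signal versus DMSO.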

Experiment [4] deals with human Matrix Metalloproteinase-2 (MMP2), MMP2 (gene 4313) (UniProt P08253). As to the kind of experiment: NVS_ENZ_hMMP2: NovaScreen (NVS) Enzymatic Assay for human Matrix Metalloproteinase-2 (MMP2) (AID 2283184). In outline: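 Compounds first screened in duplicate at a single 25 uM, with actives followed up in concentration series. Recombinant human MMP2 cleaves a fluorogenic substrate; fluorescence taken at 1 h, inhibition fitted relative to DMSO.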

Experiment [5] deals with human Matrix Metalloproteinase-7 (MMP7), MMP7 (gene 4316) (UniProt P09237). As to the kind of experiment: NVS_ENZ_hMMP7: NovaScreen (NVS) Enzymatic Assay for human Matrix Metalloproteinase-7 (MMP7) (AID 2283183). In outline:
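Compounds first tested at 25 uM in duplicate, then at up to 50 uM in concentration series if active. Protease activity measured by fluorescence intensity 1 h after dosing, with fitting relative to DMSO.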

For experiment [6], the target named is human Ephrin type-A Receptor 1 (EphA1), EPHA1 (gene 2041) (UniProt P21709). Kind of experiment: NVS_ENZ_hEphA1: NovaScreen (NVS) Enzymatic Assay for human Ephrin type-A Receptor 1 (EphA1) (AID 2283158).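 Further: activity is signal loss versus DMSO meaning EphA1 kinase inhibition.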 The method, boiled down:
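Cell-free kinase activity with recombinant protein, 1 hour after dosing; product separated by electrophoretic mobility shift, fluorescence read. Primary screen at 25 uM in duplicate; hits run as concentration-response up to 50 uM, relative to DMSO.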

For experiment [7], the target named is Glycogen synthase kinase-3 beta (Homo sapiens) (UniProt P49841). As to the kind of experiment: NVS_ENZ_hGSK3b: NovaScreen (NVS) Enzymatic Assay for human Glycogen Synthase Kinase-3 beta (GSK3b) (AID 2283165). The method, boiled down:
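Recombinant enzyme with specific fluorescent substrate, 1 h, product separated by electrophoretic mobility shift. Primary duplicate screen at 25 uM; actives (e.g. 30% inhibition) followed in singleton concentration-response to 50 uM. Signal loss fitted versus DMSO.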

For experiment [8], the target named is human Janus Kinase 2 (Jak2), JAK2 (gene 3717) (UniProt O60674). As to the kind of experiment: NVS_ENZ_hJak2: NovaScreen (NVS) Enzymatic Assay for human Janus Kinase 2 (Jak2) (AID 2283169). In outline:
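Single-point duplicate screen at 25 uM, with hits run in concentration series to a 50 uM top dose. Substrate-product separation by mobility shift with fluorescence detection, 1 h post-dosing; DMSO baseline.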

The target of experiment [9] is human Mitogen- and Stress-activated Protein Kinase-1 (Msk1), RPS6KA5 (gene 9252) (UniProt O75582). Kind of experiment: NVS_ENZ_hMsk1: NovaScreen (NVS) Enzymatic Assay for human Mitogen- and Stress-activated Protein Kinase-1 (Msk1) (AID 2283187). In outline: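 Chemicals first run in duplicate at 25 uM, with actives followed up in singleton concentration series to 50 uM maximum. Enzyme activity came from substrate/product mobility-shift separation with fluorescence detection after 1 h incubation of the recombinant protein.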

For experiment [10], the target named is human Phosphodiesterase 4A1 (PDE4A1), PDE4A (gene 5141) (UniProt P27815). As to the kind of experiment: NVS_ENZ_hPDE4A1: NovaScreen (NVS) Enzymatic Assay for human Phosphodiesterase 4A1 (PDE4A1) (AID 2283191). The method, boiled down: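 Fluorescent substrate turnover by recombinant PDE4A1 read after 1 h by mobility-shift separation. Primary duplicate screen at 25 uM; hits retested in concentration series with a 50 uM maximum, relative to DMSO.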

Experiment [11] addresses Collagenase 3 (Homo sapiens) (UniProt P45452). As to the kind of experiment: NVS_ENZ_hMMP13: NovaScreen (NVS) Enzymatic Assay for human Matrix Metalloproteinase-13 (MMP13) (AID 2283182). The method, boiled down:
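Recombinant MMP13 cleaving fluorescent substrate, cell-free, measured 1 h after dosing. Primary duplicate screen at 25 uM; actives tested in concentration-response up to 50 uM; loss of signal relative to DMSO.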

The target in experiment [12] is human c-Jun N-terminal Kinases (JNK2), MAPK9 (gene 5601) (UniProt P45984). Kind of experiment: NVS_ENZ_hJNK2: NovaScreen (NVS) Enzymatic Assay for human c-Jun N-terminal Kinases (JNK2) (AID 2283171). In outline:
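Chemicals first tested in duplicate at 25 uM, then in singleton concentration series up to 50 uM, against extracted JNK2 enzyme. Activity loss read by fluorescence with mobility-shift separation 1 h post-dose; DMSO baseline.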

For experiment [13], the target named is Mitogen-activated protein kinase 3 (Homo sapiens) (UniProt P27361). Kind of experiment: NVS_ENZ_hMAPK3: NovaScreen (NVS) Enzymatic Assay for human Mitogen-Activated Protein Kinase 3 (MAPK 3) (AID 2283177). The method, boiled down:
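Chemicals were first tested in duplicate at 25 uM, with hits re-run as concentration series (max 50 uM). Recombinant enzyme activity, measured 1 h post-dose in a cell-free format, was read by fluorescence/mobility shift relative to DMSO.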

The target of experiment [14] is human Matrix Metalloproteinase-9 (MMP9), MMP9 (gene 4318) (UniProt P14780). As to the kind of experiment: NVS_ENZ_hMMP9: NovaScreen (NVS) Enzymatic Assay for human Matrix Metalloproteinase-9 (MMP9) (AID 2283190).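 Further: cell-free recombinant MMP9 protease activity read by fluorescent substrate signal; active means inhibition seen as loss of fluorescence signal versus DMSO.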 In outline: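 Cell-free fluorescence-intensity enzyme activity assay using extracted protein, read 1 h after dosing. Loss of signal versus DMSO baseline indicates inhibition; primary screen in duplicate at 25 uM, actives followed up in concentration series.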

The target of experiment [15] is human Insulin Receptor (InsR), INSR (gene 3643) (UniProt P06213). Kind of experiment: NVS_ENZ_hInsR: NovaScreen (NVS) Enzymatic Assay for human Insulin Receptor (InsR) (AID 2283168). The method, boiled down: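 Cell-free enzyme assay read 1 h post-dose by fluorescence after substrate/product mobility-shift separation. Duplicate 25 uM primary screen, then singleton concentration-response up to 50 uM for compounds passing threshold; loss of signal vs DMSO.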

Experiment [16] addresses human Matrix Metalloproteinase-3 (MMP3), MMP3 (gene 4314) (UniProt P08254). Kind of experiment: NVS_ENZ_hMMP3: NovaScreen (NVS) Enzymatic Assay for human Matrix Metalloproteinase-3 (MMP3) (AID 2283185). In outline:
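Fluorescent substrate turnover by recombinant MMP3 read after 1 h, signal loss scored against DMSO. Compounds first run in duplicate at 25 uM single dose, then actives confirmed by concentration series.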

human Esterase Plasma (ES), BCHE (gene 590), sequence (P06276 whole entry, looked up): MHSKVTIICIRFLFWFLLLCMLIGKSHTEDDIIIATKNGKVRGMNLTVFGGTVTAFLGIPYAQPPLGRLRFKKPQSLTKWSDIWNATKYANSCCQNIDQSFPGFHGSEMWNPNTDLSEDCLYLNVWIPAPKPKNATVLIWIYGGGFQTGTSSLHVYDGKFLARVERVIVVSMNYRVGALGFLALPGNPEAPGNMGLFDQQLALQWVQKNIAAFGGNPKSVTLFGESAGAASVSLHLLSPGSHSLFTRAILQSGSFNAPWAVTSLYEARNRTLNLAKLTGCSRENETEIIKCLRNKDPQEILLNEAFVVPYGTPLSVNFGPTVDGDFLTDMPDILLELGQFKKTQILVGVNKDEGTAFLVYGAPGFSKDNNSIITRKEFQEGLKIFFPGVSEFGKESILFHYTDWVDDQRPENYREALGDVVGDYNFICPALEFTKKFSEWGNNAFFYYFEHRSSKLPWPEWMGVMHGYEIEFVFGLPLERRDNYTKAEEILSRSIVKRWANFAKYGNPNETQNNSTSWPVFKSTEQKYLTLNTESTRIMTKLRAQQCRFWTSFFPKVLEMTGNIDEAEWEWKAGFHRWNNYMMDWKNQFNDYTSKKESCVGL
Glycogen synthase kinase-3 beta (Homo sapiens), sequence (P49841 whole entry, looked up): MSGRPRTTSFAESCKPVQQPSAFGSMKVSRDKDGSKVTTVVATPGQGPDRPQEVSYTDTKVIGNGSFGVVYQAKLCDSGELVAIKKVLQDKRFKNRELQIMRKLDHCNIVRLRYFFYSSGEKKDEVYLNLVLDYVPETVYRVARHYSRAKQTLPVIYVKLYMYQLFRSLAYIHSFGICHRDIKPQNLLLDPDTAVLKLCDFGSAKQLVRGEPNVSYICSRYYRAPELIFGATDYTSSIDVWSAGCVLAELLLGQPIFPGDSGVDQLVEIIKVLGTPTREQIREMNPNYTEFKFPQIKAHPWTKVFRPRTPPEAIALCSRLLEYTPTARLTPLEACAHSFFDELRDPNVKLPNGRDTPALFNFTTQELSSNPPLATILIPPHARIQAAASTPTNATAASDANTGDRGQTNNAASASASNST
Mitogen-activated protein kinase 3 (Homo sapiens), sequence (P27361 whole entry, looked up): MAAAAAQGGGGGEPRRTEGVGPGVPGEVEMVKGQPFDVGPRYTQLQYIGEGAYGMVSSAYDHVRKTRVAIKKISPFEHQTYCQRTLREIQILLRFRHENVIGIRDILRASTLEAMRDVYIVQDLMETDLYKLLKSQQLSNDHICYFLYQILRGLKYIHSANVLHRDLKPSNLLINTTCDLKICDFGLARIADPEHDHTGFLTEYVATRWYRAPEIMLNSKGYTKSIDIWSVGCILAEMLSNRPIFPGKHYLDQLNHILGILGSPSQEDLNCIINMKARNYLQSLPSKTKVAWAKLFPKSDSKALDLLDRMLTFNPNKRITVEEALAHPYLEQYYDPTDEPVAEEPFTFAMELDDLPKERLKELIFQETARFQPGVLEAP
human Janus Kinase 2 (Jak2), JAK2 (gene 3717), sequence (O60674 whole entry, looked up): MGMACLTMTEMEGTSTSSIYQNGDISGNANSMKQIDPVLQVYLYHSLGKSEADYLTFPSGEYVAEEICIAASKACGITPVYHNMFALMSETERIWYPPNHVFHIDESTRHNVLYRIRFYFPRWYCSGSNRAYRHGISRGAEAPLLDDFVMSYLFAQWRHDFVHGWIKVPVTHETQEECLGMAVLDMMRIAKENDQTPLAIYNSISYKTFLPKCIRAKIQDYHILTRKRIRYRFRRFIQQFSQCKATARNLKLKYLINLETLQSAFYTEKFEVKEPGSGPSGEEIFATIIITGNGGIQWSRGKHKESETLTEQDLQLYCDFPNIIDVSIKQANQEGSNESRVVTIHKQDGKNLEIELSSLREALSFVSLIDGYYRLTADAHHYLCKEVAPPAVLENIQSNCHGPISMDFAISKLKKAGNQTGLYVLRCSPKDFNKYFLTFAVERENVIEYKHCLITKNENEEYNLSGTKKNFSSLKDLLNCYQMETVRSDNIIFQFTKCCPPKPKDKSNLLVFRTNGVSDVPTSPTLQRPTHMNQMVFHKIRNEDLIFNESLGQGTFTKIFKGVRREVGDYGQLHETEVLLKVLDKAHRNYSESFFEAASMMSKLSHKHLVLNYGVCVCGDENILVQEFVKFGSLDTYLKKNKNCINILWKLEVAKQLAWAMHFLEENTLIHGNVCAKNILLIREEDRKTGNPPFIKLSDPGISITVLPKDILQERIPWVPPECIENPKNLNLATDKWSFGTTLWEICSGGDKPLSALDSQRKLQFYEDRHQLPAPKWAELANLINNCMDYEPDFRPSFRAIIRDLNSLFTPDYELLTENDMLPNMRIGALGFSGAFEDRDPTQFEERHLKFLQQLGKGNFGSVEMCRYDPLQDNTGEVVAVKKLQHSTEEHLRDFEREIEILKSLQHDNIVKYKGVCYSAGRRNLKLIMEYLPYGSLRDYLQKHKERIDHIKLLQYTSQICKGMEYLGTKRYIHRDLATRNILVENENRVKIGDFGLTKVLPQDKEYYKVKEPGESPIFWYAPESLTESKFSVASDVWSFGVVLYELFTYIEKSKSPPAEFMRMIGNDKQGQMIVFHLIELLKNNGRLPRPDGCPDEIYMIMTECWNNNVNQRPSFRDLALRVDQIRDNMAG
human Matrix Metalloproteinase-7 (MMP7), MMP7 (gene 4316), sequence (P09237 whole entry, looked up): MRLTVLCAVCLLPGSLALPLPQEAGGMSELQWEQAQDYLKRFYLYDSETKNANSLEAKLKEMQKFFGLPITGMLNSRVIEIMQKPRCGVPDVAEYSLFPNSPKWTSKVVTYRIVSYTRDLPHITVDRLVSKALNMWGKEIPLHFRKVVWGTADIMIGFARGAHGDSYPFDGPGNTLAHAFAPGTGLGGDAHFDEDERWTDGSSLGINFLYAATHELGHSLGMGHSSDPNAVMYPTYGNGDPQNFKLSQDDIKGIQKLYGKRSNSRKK
human Phosphodiesterase 4A1 (PDE4A1), PDE4A (gene 5141), sequence (P27815 whole entry, looked up): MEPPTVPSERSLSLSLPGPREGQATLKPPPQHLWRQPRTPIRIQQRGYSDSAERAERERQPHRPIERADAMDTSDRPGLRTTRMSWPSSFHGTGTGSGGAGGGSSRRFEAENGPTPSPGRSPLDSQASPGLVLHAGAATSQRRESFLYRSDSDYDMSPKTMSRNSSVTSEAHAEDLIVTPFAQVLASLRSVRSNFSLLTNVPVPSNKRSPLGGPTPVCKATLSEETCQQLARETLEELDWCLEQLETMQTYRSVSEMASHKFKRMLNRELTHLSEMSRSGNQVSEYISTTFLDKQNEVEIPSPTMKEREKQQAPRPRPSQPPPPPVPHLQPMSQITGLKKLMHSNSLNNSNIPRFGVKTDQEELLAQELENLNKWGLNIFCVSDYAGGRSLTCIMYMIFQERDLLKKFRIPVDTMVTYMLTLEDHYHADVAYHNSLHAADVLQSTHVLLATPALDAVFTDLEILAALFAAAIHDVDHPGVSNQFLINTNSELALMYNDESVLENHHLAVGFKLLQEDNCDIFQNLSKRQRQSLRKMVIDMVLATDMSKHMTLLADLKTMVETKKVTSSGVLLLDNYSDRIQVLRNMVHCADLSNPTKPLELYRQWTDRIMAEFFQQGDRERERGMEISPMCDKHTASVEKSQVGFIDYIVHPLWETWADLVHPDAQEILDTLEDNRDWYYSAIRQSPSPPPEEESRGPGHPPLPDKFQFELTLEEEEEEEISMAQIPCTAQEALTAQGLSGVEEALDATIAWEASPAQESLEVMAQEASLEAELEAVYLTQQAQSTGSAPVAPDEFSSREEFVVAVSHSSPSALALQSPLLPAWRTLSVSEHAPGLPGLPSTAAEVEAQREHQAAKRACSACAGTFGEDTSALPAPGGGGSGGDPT
human Matrix Metalloproteinase-9 (MMP9), MMP9 (gene 4318), sequence (P14780 whole entry, looked up): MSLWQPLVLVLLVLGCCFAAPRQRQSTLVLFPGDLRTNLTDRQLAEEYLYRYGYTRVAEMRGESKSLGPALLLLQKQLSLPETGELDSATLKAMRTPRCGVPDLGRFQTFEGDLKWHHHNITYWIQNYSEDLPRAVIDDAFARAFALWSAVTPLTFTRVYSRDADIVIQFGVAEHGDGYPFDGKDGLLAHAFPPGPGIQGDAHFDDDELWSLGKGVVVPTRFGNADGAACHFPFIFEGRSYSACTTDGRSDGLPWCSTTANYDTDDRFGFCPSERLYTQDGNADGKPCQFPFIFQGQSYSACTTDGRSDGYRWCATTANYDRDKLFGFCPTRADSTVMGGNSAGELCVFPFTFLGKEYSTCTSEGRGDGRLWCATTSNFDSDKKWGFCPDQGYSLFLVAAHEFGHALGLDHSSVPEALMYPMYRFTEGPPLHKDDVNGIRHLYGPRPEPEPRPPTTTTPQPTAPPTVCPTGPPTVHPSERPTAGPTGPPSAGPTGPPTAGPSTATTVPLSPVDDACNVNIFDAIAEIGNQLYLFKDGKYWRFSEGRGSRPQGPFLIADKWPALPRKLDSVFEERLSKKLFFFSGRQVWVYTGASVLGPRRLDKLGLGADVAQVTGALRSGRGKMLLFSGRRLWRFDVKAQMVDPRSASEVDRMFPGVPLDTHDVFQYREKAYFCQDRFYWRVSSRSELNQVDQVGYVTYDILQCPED
human Matrix Metalloproteinase-3 (MMP3), MMP3 (gene 4314), sequence (P08254 whole entry, looked up): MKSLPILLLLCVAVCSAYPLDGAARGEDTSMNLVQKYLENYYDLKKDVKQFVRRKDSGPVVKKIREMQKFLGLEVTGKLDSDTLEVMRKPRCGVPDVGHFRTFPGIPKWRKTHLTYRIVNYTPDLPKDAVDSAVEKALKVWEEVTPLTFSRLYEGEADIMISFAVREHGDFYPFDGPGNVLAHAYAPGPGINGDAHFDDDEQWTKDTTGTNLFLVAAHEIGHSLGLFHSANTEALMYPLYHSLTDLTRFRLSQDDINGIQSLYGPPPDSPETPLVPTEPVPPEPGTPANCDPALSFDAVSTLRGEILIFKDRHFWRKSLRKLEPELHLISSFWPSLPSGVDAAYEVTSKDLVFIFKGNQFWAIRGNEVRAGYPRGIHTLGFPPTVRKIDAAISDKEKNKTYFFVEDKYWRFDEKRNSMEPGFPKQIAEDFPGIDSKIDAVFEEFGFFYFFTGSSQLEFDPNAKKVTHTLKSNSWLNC

Usually AC50 stands for the concentration giving half of the maximal activity seen. In the case of `O=C(N[C@@H](c1ccccc1)[C@@H]1CCCCN1)c1cccc(C(F)(F)F)c1Cl`, in experiment [1], the AC50 is 20.8 µM (active). In addition, the result in experiment [2] and in experiment [3] was inactive.

With `CSc1ccc(Oc2ccc(S(N)(=O)=O)cc2CN(C)C)cc1C`, the AC50 in experiment [1] was 0.108 µM (active); in experiment [4], 9.97 µM (active).

In the case of `Cc1ccc(-c2cc(C(F)(F)F)nn2-c2ccc(S(N)(=O)=O)cc2)cc1`, the outcome in experiment [1], in [5] and in experiment [4] was inactive.

As to `CCC(C)N(C)C(=O)c1cc2ccccc2c(-c2ccccc2Cl)n1` (configuration not stated), the AC50 in experiment [1] is 9.91 µM (active).

For the compound `CCCCCCCCCC[N+](C)(C)[O-]`, the compound was called inactive in [6].

With `Cc1c(C)c2c(c(C)c1O)CCC(C)(COc1ccc(CC3SC(=O)NC3=O)cc1)O2` (configuration not stated), the outcome in experiment [1] was inactive.

For the compound `C#CC(O)C(CC)CCCC` (configuration not stated), the result in experiment [6] and in experiment [5] was inactive.

As to `COc1ccc(OC(F)(F)F)cc1CN[C@H]1CCCN[C@H]1c1ccccc1`, in [1], the AC50 is 1.47 µM (active). In addition, the compound was called inactive in [7], in experiment [8], in experiment [9], in experiment [10] and in [3].

With `CC(C)(C)c1ccccc1`, the AC50 in experiment [11] was 19.4 µM (active). In experiment [3], the compound was called inactive.

Consider `C=CCc1ccc(OC)c(OC)c1`, for which the compound was called inactive in [7].

Turning to `CCCCCCCCCCCCCCCCO`, the call in experiment [8] and in [12] was inactive.

With `NC(=Nc1ccccc1)Nc1ccccc1`, in experiment [13], the compound was classed as inactive.

On to `c1ccc2occc2c1`, for which the compound was called inactive in experiment [7], in experiment [4] and in experiment [14].

Regarding `CCOCCOCCO`, in experiment [7], the result was inactive.

Take `O=C1NC(=O)C(c2ccccc2)(c2ccccc2)N1`: the result in experiment [8], in experiment [2] and in [10] was inactive.

Turning to `CC(N)=O`, the compound was called inactive in [15].

With `CC(C)NCC(O)c1ccc(O)c(O)c1` (configuration not stated), the call in experiment [8] and in [10] was inactive.

For the compound `O=C1OC(c2ccc(O)cc2)(c2ccc(O)cc2)c2ccccc21`, the result in [7] was inactive.

For `COc1ccc(C(=O)Nc2nc3ccccc3c(NCc3ccccc3)c2C#N)cc1`, in experiment [10], the half-maximal activity concentration (AC50) is 17.7 µM (active).

As for `O=C(Oc1ccccc1)c1cccc(C(=O)Oc2ccccc2)c1`, the result in experiment [7], in [8] and in [3] was inactive.

Take `C=CCCCCCCCCCCCC`: the result in experiment [13] was inactive.

Turning to `Nc1nc(Cl)nc2c1ncn2[C@H]1C[C@H](O)[C@@H](CO)O1`, the AC50 in [10] was 9.18 µM (active).

Consider `Oc1ccc(O)cc1`, for which the result in experiment [7] was inactive.

`C/C=C/C=C/C(=O)O`: the AC50 in experiment [14] is 1.24 µM (active). In experiment [10], the result was inactive.

Consider `O=C1CCCCC1`, for which the compound was called inactive in experiment [13].

Regarding `CC(C)c1cccc(C(C)C)c1NC(=O)NS(=O)(=O)c1cc(C(C)(C)O)co1`, the outcome in [7] was inactive.

Regarding `O=C(O)c1[nH]n(-c2ccc(S(=O)(=O)O)cc2)c(=O)c1N=Nc1ccc(S(=O)(=O)O)cc1`, the concentration at half-maximal activity (AC50) in experiment [11] was 23.6 µM (active); in [5] it was 12.3 µM (active); in experiment [16], 23.6 µM (active).

As for `S=c1[nH]c2ccccc2s1`, the outcome in experiment [7], in [9] and in experiment [3] was inactive.

Consider `CC(C)COC(=O)CCCCC(=O)OCC(C)C`, for which the result in experiment [8] was inactive.

Turning to `NC=O`, the call in experiment [13] was inactive.

Consider `CCCC(=O)O`, for which, in experiment [7], the compound was called inactive.

`OCC(O)CO`: the outcome in experiment [14] was inactive.

With `NC1CCCCC1`, the outcome in experiment [7] was inactive.

In the case of `O=C(O)c1cccnc1`, the result in [13] was inactive.

As to `O=Cc1ccccc1C=O`, the AC50 in experiment [16] is 6.96 µM (active).

In the case of `CC(=O)CC(c1ccccc1)c1c(O)c2ccccc2oc1=O` (configuration not stated), the outcome in experiment [3] was inactive.

With `COC(=O)CCCC(=O)OC`, the call in [7] was inactive.

On to `Nc1nc(=S)c2[nH]cnc2[nH]1`, for which the outcome in experiment [7] and in [5] was inactive. The figures for the concentration at half-maximal activity (AC50) in experiment [11], in [4] and in experiment [14] were 27.1 µM (active), 18.8 µM (active) and 39.2 µM (active), respectively.
